# Screening results (PubChem)
# HP1b binding inh: blocks HP1-beta chromodomain binding to methylated histone tails; P83916; AlphaScreen HP1-beta / biotin-H3K9me3 peptide binding; Potency, µM (highest dose often 114 µM), without a hit: at the highest dose activity change, negative = inhibition, usual class: inhibitors; 390,000 tested, 0.56% active; AID 540317; also: nearly all actives have a fitted effect of over 70% in size
#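 Compound inhibition of the preformed complex between 50 nM HP1-beta and 50 nM biotinylated H3K9me3 peptide was read by AlphaScreen. Buffer was PBS pH 7.4 with 0.01% Tween-20. Incubations ran 30 min at room temperature, with 10 ug/mL donor/acceptor beads.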
# G9a block: inhibitors of human histone lysine methyltransferase G9a. Q96KQ7. G9a H3K9 monomethylation, AlphaScreen, 2 h. Potency, µM (top dose mostly 102 µM), inactives show at the top dose activity, negative = inhibition, usual class: inhibitors. 350,000 tested, 8.8% active. AID 504332; also: % is scaled to controls: 0 for no effect and ±100 for the full control effect; nearly all actives have a fitted effect of over 75% in size
#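 Using a bead-based AlphaScreen, monomethylated H3K9 product from 2 h room-temperature reactions (G9a 20 nM, peptide 500 nM, SAM 20 uM) was detected with 0.5 ug/mL rabbit anti-H3K9me1 antibody.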
# BAZ2B block: BAZ2B (human) inhibition; Q9UIF8; AlphaScreen BAZ2B-H3K14Ac peptide displacement; Potency, µM (series often up to 114 µM), for inactives: at the top dose activity change, negative = inhibition, usual class: inhibitors; 360,000 tested, 4.4% active; AID 504333; also: % is scaled to controls: 0 for no effect and ±100 for the full control effect; nearly all actives have a fitted effect of over 60% in size
#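 Protein-peptide AlphaScreen: BAZ2B 50 nM, b-H3K14Ac 50 nM, 1x PBS pH 7.4 + 0.01% Tween-20. Preincubation 30 min RT; cpd 30 min RT (top 110 uM); beads 20 min RT, light-protected.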
# JMJD2A Tudor inh: inhibitors of human JMJD2A Tudor domain; O75164; AlphaScreen JMJD2A-Tudor / H3K4me3 peptide binding; Potency, µM (top dose mostly 114 µM), inactives show at the top dose activity change, negative = inhibition, hits mostly inhibitors; 390,000 tested, 4.4% active; AID 504339; also: % is scaled to controls: 0 for no effect and ±100 for the full control effect; nearly all actives have a fitted effect of over 50% in size
# L3MBTL1 block: blocks human L3MBTL1 | AlphaScreen L3MBTL1–H3K9me1 peptide binding | 230,000 tested, 0.66% active | Q9Y468 | Potency, µM (top dose mostly 57.1 µM), for the others: at the top dose activity, negative = inhibition, actives largely listed as inhibitors | AID 485360; also: % is scaled to controls: 0 for no effect and ±100 for the full control effect; nearly all actives have a fitted effect of over 60% in size
# Target sequence (Q9Y468 whole entry, looked up): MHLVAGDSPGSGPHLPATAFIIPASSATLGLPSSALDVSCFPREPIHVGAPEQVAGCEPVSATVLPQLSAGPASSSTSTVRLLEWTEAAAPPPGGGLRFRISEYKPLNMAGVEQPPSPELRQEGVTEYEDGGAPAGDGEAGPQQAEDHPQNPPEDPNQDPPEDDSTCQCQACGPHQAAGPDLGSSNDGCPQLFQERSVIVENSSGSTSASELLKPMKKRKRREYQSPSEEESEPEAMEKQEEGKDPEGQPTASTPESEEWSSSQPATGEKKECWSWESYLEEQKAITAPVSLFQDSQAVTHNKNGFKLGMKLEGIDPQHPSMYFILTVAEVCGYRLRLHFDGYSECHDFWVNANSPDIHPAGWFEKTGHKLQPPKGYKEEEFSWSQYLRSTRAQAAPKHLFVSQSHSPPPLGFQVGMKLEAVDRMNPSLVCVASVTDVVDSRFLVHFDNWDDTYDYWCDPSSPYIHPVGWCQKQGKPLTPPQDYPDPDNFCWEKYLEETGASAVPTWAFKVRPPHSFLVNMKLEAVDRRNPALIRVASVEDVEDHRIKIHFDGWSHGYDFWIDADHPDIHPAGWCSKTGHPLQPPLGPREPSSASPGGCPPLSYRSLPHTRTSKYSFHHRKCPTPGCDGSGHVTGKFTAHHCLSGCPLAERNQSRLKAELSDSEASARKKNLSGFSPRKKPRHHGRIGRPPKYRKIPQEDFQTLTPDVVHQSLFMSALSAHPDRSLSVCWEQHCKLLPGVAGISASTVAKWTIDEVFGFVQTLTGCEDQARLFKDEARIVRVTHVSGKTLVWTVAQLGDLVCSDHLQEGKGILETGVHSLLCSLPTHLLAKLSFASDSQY
#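 First, the protein-peptide complex forms for 30 min at room temperature (L3MBTL1 50 nM, biotinylated H3K9me1 peptide 75 nM). Next, compounds are pin-transferred and incubated 30 min. Finally, AlphaScreen beads are added and read after 30 min.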
# Starred values were filed as active, the others as inactive; ? = inconclusive; . = not tested or not shown; [ ] = remark or other dose. Only some compounds are listed: those with a hit (about 11% of all), similar ones and a draw of the others. Calls follow the shape of the dose curve; as a rule, active = well fitted inhibition curve with a large enough effect; inconclusive = small, poorly fitted or top-dose-only effect; inactive = no such curve, though single readings can be large or run the other way. Potency is read from the fitted curve at half-maximal effect.
SMILES,HP1b binding inh,G9a block,BAZ2B block,JMJD2A Tudor inh,L3MBTL1 block
Cc1ccc(S(=O)(=O)Nc2ccc(Br)cc2C(NCC(=O)O)c2ccccc2)cc1 (stereo unspecified),20%,?,12%,-17%,10%
CC1CCCCN1C(=O)CSc1n[nH]c(-c2ccccc2)n1 (stereo unspecified),30%[57 µM],-2%[59 µM],5%,0%,.
COC(=O)COc1ccc(NC(=O)C(c2ccccc2)c2ccccc2)cc1,-3%,-2%,?,-19%,?
COc1ccc2nc(SCC(=O)N3CCNC3=O)[nH]c2c1,29%,-45%,-27%,2%,-4%
CCN1C(=O)c2cccc3cccc1c23,9%,-23%[12.7 µM],36%,32µM*,.
CCOc1ccc2nc(SC3CC(=O)N(c4ccccc4)C3=O)sc2c1 (stereo unspecified),76%,?,0%,?,0%
Cc1c(CN2CCN(CC(C)(C)C)C(CCO)C2)[nH]c2ccccc12 (stereo unspecified),-3%,71µM*,-33%,-13%,-7%
Cc1ccc(S(=O)(=O)CCC(=O)Nc2sccc2C#N)cc1,31%,25µM*,9%,0%,10%
C[C@@H]1CN([C@@H](C)CO)C(=O)c2cccc(NS(C)(=O)=O)c2O[C@H]1CN(C)CC1CCCCC1,8%,.,.,?,6%
COc1ccccc1NC(=O)CN1CCN(CC(=O)Nc2ccc3c(c2)OCO3)CC1,21%,-18%[12.7 µM],10%,-20%,.
CC(CCc1ccccc1)NC(=O)C1CCCN(c2nnc(-n3cccc3)s2)C1 (stereo unspecified),21%,9%[59 µM],12%,-35%,?
COc1ncc2nc(C)c(=O)n(Cc3cccs3)c2n1,.,-38%[12.7 µM],.,.,.
CCn1c2ccccc2c2cc(CN3CCN(S(C)(=O)=O)CC3)ccc21,?,0%[59 µM],?,?,-2%
CCN(CCCNC(=O)COc1cc(=O)n(CC)c2ccccc12)c1ccccc1,-5%,11µM*,?,?,-14%
O=C(CI)Nc1cccc2cccnc12,-20%,.,.,20µM*,.
CN(C)CCN(C(=O)c1ccc2ccccc2c1)c1nc2c(F)cccc2s1,1%,40µM*,-37%[57.1 µM],?,.
O=C(NNC(=S)Nc1ccccc1)Nc1ccccc1,17%,.,-24%,-16%,2%
CC(=O)N1CCN(c2ccc(C(N)=O)cc2[N+](=O)[O-])CC1,42%,-2%,-8%,-3%,.
COc1ccc(N2CCN(Cc3nc(N)nc(N4CCCc5ccccc54)n3)CC2)cc1,?,45µM*,11µM*,50µM*,-9%
CCN(CC)C(=O)c1c(NC(=O)c2ccccc2F)sc2c1CCC(C(C)(C)C)C2 (stereo unspecified),34%,-39%[59 µM],11%,3%,.
CCN(CC)c1ccc(NC(=O)CN2C(=O)CC(C)(C)S(=O)(=O)c3ccccc32)c(C)c1,49%,8.9µM*,-12%,-27%,-2%
CC(=O)c1cc(-c2ccc(F)cc2)n(CCC(=O)Nc2nc3ccc(C)cc3s2)c1C,49%,-31%[59 µM],0%,-7%,.
CC(=O)N1CCN(c2cc3c(cc2F)c(=O)c(C(=O)O)cn3C2CC2)CC1,29%,50µM*,-39%,-8%,6%
CCOC(=O)N1CCN(C(=O)c2ccc(CSc3ccc(Cl)cc3)cc2)CC1,-8%,-3%,-20%,45µM*,-3%[11.4 µM]
COc1cc2c3c(c1)C(C)CC(C)(C)N3C(=O)C2=O (stereo unspecified),?,?,?,?,-17%
SMILES,HP1b binding inh,G9a block,BAZ2B block,JMJD2A Tudor inh,L3MBTL1 block
O=C(Cc1cccs1)N1CCN(c2ccc(F)cc2)CC1,25%,9%[59 µM],4%,-1%,1%
Cc1ccc(-c2cnc(-c3ccccc3C(=O)O)o2)cc1,20%,50µM*,-16%,-20%,.
Cc1ccc(-n2c(Cc3ccccc3)n[nH]c2=S)c(C)c1,3%,?,-29%,18µM*,-3%[11.4 µM]
Nc1nc2ncc(C(=O)c3cc(Cl)cc(Cl)c3O)cc2s1,?,50µM*,-27%,?,-7%
O=C1NC(=S)S/C1=C\C=C\c1ccc([N+](=O)[O-])o1,?,.,11µM*,16µM*,.
CCc1nnc(NC(=O)c2cc(-c3ccc(C)o3)nc3ccccc23)s1,8%,?,-20%,89µM*,-8%
